Several values for one entry are separate records, joined by “and”; a condition that tells them apart may be missing. Equal values may be shown once. Inconclusive results are not listed. The source holds several records for some structures; these can differ, active in one and inactive in another. Activity calls are given as the source filed them. How the source made its calls, unless noted: active means hit-call score of the fitted dose curve at least 0.9, where 1 is the maximum; inactive means score below 0.9.
Legend:
[1] = BSK_LPS_PGE2: BioMAP Diversity Plus: LPS Assay for Prostaglandin E2 (PGE2) Biomarker Activity (AID 2283082); conditions: primary human HUVEC with PBMC; actives raise or lower the signal;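 on AC50: secreted prostaglandin E2 measured by ELISA in LPS-stimulated co-culture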
Method in brief: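 LPS-activated HUVEC/PBMC co-culture; cmpd dosed, 24 h; PGE2 by ELISA; bidirectional fit vs DMSO; SRB (0.1%, TCA-fixed, 560 nm) in parallel plates for overt cytotox.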

[2] = read-out: Macrophage colony-stimulating factor (MCSF), CSF1 (gene 1435); experiment: BSK_LPS_MCSF: BioMAP Diversity Plus: LPS Assay for Macrophage colony-stimulating factor (MCSF) Biomarker Activity (AID 2283083); conditions: primary human HUVEC with PBMC; actives raise or lower the signal
Method in brief: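 Compound is added to a human vascular primary co-culture of umbilical vein endothelium and blood mononuclear cells. After 24 h, M-CSF is quantified by ELISA. Signal changes are fitted in both directions against DMSO.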

[3] = read-out: Tissue Factor, F3 (gene 2152); experiment: BSK_LPS_TissueFactor: BioMAP Diversity Plus: LPS Assay for Tissue Factor Biomarker Activity (AID 2283084); conditions: primary human HUVEC with PBMC; actives raise or lower the signal
Method in brief: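 In this co-culture system of umbilical vein endothelium with PBMC, stimulated with LPS, cell-surface CD142 is detected by ELISA at 24 h. Endpoint values derive from bidirectional fitting, DMSO serving as baseline.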

[4] = read-out: Tumor necrosis factor (Homo sapiens) (UniProt P01375); experiment: BSK_LPS_TNFa: BioMAP Diversity Plus: LPS Assay for Tumour Necrosis Factor alpha (TNFa) Biomarker Activity (AID 2283085); conditions: primary human HUVEC with PBMC; actives raise or lower the signal
Method in brief: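 Read-out is ELISA of TNFa in primary human endothelial cell–PBMC co-cultures at 24 h after compound. Activity in either direction was fitted against DMSO.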

[5] = read-out: Vascular cell adhesion molecule 1 (VCAM1), VCAM1 (gene 7412); experiment: BSK_LPS_VCAM1: BioMAP Diversity Plus: LPS Assay for Vascular cell adhesion molecule 1 (VCAM1) Biomarker Activity (AID 2283086); conditions: primary human HUVEC with PBMC; actives raise or lower the signal
Method in brief: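 HUVEC + PBMC co-culture, LPS system; compound 24 h; VCAM-1 by ELISA; bidirectional fit vs DMSO control; parallel SRB (0.1%, TCA-fixed, 560 nm) for cytotoxicity.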

[6] = read-out: CD38, CD38 (gene 952); experiment: BSK_SAg_CD38: BioMAP Diversity Plus: SAg Assay for CD38 Biomarker Activity (AID 2283087); conditions: primary human HUVEC with PBMC; actives raise or lower the signal
Method in brief: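 Human HUVEC plus PBMC co-culture stimulated with superantigen; CD38 measured by ELISA 24 h after chemical dosing. Fluorescence read-out, bidirectional fit against DMSO; cytotoxicity tracked in parallel by SRB and Alamar Blue.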

[7] = read-out: CD40, CD40 (gene 958); experiment: BSK_SAg_CD40: BioMAP Diversity Plus: SAg Assay for CD40 Biomarker Activity (AID 2283088); conditions: primary human HUVEC with PBMC; actives raise or lower the signal
Method in brief: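 Fluorescence ELISA read-out of CD40 from umbilical vein endothelium plus peripheral blood mononuclear cells, sampled 24 h after dosing. Values come from bidirectional curve fitting with DMSO as baseline.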

[8] = read-out: Monocyte Chemoattractant Protein-1 (MCP1), CCL2 (gene 6347); experiment: BSK_SAg_MCP1: BioMAP Diversity Plus: SAg Assay for Monocyte Chemoattractant Protein-1 (MCP1) Biomarker Activity (AID 2283090); conditions: primary human HUVEC with PBMC; actives raise or lower the signal
Method in brief: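 MCP-1 levels in the endothelial–PBMC SAg co-culture were quantified by ELISA at 24 h post-dosing; both increases and decreases versus DMSO scored. Cytotoxicity monitored by SRB total protein in parallel cultures.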

[9] = read-out: E-selectin (Homo sapiens) (UniProt P16581); experiment: BSK_SAg_Eselectin: BioMAP Diversity Plus: SAg Assay for Eselectin Biomarker Activity (AID 2283091); conditions: primary human HUVEC with PBMC; actives raise or lower the signal
Method in brief: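 Primary human endothelial cells and peripheral blood mononuclear cells were co-cultured and exposed to chemical for 24 hours. E-selectin levels were then quantified by ELISA, with bidirectional curve fitting normalised to DMSO controls.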

[10] = read-out: Monokine induced gamma interferon (MIG), CXCL9 (gene 4283); experiment: BSK_SAg_MIG: BioMAP Diversity Plus: SAg Assay for Monokine induced gamma interferon (MIG) Biomarker Activity (AID 2283092); conditions: primary human HUVEC with PBMC; actives raise or lower the signal
Method in brief: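 Values reflect bidirectional fitting of ELISA-measured MIG against DMSO vehicle, taken 24 h after dosing of a co-culture of human umbilical vein endothelial cells and peripheral blood mononuclear cells.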

[11] = BSK_SAg_PBMCCytotoxicity: PBMC Cytotoxicity Assessment in the BioMAP Diversity Plus: SAg Assay (AID 2283093); conditions: primary human HUVEC with PBMC;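 further: PBMC viability measured as Alamar Blue reduction fluorescence at 546/580 nm; fitted both ways against DMSO so a hit may be loss or gain of signal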;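 on AC50: PBMC superantigen activated with SEB plus TSST-1 one hour after compound addition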
Method in brief: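 HUVEC/PBMC co-culture; PBMC exposed to chemical 1 h before SEB and TSST-1 activation (20 ng/mL each), incubated 90 h, then Alamar Blue 6 h, fluorescence 546/580 nm. Bidirectional fit versus DMSO baseline.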

[12] = read-out: Interleukin-8 (IL8), CXCL8 (gene 3576); experiment: BSK_SAg_IL8: BioMAP Diversity Plus: SAg Assay for Interleukin-8 (IL8) Biomarker Activity (AID 2283094); conditions: primary human HUVEC with PBMC; actives raise or lower the signal
Method in brief: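 ELISA read-out of IL-8 in a primary human vascular co-culture (umbilical vein endothelium plus PBMC), taken 24 h after compound addition. Values derive from bidirectional fits against DMSO negative controls.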

[13] = BSK_SAg_Proliferation: Cell Proliferation Assessment in the BioMAP Diversity Plus: SAg Assay (AID 2283095); conditions: primary human HUVEC with PBMC;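 further: relative cell number as total protein by SRB absorbance in sub-confluent culture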
Method in brief: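 Cells (endothelium plus PBMC, human primary) were dosed with chemical, cultured 96 h, fixed in 10% TCA and stained with 0.1% SRB. Absorbance at 560 nm gave relative protein, fitted bidirectionally relative to DMSO.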

[14] = BSK_SAg_SRB: Viability Assessment in the BioMAP Diversity Plus: SAg Assay (AID 2283096); conditions: primary human HUVEC with PBMC;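 further: cells read one day after compound addition; hits may be either gain or loss of signal compared with DMSO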
Method in brief: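 Human umbilical vein endothelial cells co-cultured with PBMC, read 24 h after compound dosing. Total protein measured by sulforhodamine B staining (0.1% SRB after 10% TCA fixation, absorbance 560 nm); bidirectional fit versus DMSO baseline.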

[15] = read-out: CD69, CD69 (gene 969); experiment: BSK_SAg_CD69: BioMAP Diversity Plus: SAg Assay for CD69 Biomarker Activity (AID 2283089); conditions: primary human HUVEC with PBMC; actives raise or lower the signal;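 on AC50: cell surface CD69 protein quantified by ELISA with fluorescence detection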
Method in brief: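 Values derive from bidirectional fitting relative to DMSO vehicle. Cells: umbilical vein endothelium plus peripheral blood mononuclear cells, treated 24 h before fluorescent ELISA for CD69.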

[16] = target: human CYP19A1, CYP19A1 (gene 1588) (UniProt P11511); experiment: NVS_ADME_hCYP19A1: NovaScreen (NVS) CYP450-related Enzyme Activity (ADME) Assay for human CYP19A1 (AID 2283098; active means hit-call score of the fitted dose curve at least 0.9, where 1 is the maximum;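 further: potency for inhibitors seen as loss of fluorescent enzyme signal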)
Method in brief: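 Recombinant enzyme in a cell-free format, read 0.5 h after dosing by fluorescence from a fluorogenic substrate. Loss of signal was fitted against acetonitrile as baseline. Primary screen in duplicate at 10 uM, actives then tested in concentration series.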

[17] = target: human CYP1A1, CYP1A1 (gene 1543) (UniProt P04798); experiment: NVS_ADME_hCYP1A1: NovaScreen (NVS) CYP450-related Enzyme Activity (ADME) Assay for human CYP1A1 (AID 2283100; active means hit-call score of the fitted dose curve at least 0.9, where 1 is the maximum)
Method in brief: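 Compounds first went through duplicate single-concentration testing at 10 uM against purified CYP1A1. Those passing a threshold such as 30% inhibition entered singleton dose-response, highest concentration 20 uM. Signal was fluorescence measured after 1 hour.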

[18] = target: human CYP2B6, CYP2B6 (gene 1555) (UniProt P20813); experiment: NVS_ADME_hCYP2B6: NovaScreen (NVS) CYP450-related Enzyme Activity (ADME) Assay for human CYP2B6 (AID 2283101; active means hit-call score of the fitted dose curve at least 0.9, where 1 is the maximum)
Method in brief: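 Compounds were first screened in duplicate at 10 uM against recombinant enzyme, with the fluorescent product measured after 1 hour. Active compounds were retested over a concentration series. Loss of fluorescence versus acetonitrile control was scored as reduced enzyme activity.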

[19] = target: human CYP1A2, CYP1A2 (gene 1544) (UniProt P05177); experiment: NVS_ADME_hCYP1A2: NovaScreen (NVS) CYP450-related Enzyme Activity (ADME) Assay for human CYP1A2 (AID 2283102; active means hit-call score of the fitted dose curve at least 0.9, where 1 is the maximum;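 further: fluorescence from turnover of a fluorogenic substrate by recombinant insect-cell CYP1A2; potency for inhibition since loss of fluorescence marks reduced CYP1A2 activity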)
Method in brief: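 Compounds were tested at 10 uM in duplicate against recombinant CYP1A2 produced in insect cells. Enzyme activity was measured by fluorescence 0.5 h after dosing, with loss of signal versus acetonitrile control. Active compounds were re-tested in concentration series.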

Measured: AC50

Chain of E-selectin (Homo sapiens) (P16581 whole entry, looked up): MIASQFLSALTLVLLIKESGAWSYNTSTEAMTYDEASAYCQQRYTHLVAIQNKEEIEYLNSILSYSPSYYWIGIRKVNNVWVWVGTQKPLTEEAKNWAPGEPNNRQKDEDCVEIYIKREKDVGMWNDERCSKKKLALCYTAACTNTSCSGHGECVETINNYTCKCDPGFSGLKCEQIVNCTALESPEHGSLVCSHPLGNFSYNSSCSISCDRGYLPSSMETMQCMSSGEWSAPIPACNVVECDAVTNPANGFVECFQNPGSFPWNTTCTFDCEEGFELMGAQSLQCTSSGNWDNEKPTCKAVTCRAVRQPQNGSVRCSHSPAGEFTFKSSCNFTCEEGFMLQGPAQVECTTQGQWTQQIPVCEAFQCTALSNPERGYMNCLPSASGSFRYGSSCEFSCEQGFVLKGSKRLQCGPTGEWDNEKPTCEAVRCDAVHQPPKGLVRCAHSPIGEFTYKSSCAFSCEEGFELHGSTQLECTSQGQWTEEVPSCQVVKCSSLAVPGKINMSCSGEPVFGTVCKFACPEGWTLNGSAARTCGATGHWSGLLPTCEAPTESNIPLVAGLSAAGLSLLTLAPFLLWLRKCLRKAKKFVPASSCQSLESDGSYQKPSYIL
Chain of Tumor necrosis factor (Homo sapiens) (P01375 whole entry, looked up): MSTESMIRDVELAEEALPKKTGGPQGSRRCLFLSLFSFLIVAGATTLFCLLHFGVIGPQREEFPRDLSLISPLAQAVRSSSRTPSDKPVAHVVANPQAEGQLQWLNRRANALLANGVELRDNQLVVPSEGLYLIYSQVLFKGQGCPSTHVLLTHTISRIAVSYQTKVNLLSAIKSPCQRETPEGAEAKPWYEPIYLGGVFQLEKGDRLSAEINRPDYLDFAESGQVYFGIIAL
Chain of human CYP2B6, CYP2B6 (gene 1555) (P20813 whole entry, looked up): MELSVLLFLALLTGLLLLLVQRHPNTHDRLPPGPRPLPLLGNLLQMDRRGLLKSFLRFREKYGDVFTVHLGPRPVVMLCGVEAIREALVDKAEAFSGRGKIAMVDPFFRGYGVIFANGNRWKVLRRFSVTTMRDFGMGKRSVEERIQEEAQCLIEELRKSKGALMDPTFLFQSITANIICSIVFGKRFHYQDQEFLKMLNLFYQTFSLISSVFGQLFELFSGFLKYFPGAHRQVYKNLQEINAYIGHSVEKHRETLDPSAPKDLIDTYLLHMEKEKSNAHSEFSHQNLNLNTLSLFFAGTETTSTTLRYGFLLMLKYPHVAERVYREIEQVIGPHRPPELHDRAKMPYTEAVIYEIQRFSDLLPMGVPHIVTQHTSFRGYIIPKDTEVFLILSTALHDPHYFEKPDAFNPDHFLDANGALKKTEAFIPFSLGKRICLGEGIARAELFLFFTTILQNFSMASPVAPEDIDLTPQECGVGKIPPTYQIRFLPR
Chain of human CYP19A1, CYP19A1 (gene 1588) (P11511 whole entry, looked up): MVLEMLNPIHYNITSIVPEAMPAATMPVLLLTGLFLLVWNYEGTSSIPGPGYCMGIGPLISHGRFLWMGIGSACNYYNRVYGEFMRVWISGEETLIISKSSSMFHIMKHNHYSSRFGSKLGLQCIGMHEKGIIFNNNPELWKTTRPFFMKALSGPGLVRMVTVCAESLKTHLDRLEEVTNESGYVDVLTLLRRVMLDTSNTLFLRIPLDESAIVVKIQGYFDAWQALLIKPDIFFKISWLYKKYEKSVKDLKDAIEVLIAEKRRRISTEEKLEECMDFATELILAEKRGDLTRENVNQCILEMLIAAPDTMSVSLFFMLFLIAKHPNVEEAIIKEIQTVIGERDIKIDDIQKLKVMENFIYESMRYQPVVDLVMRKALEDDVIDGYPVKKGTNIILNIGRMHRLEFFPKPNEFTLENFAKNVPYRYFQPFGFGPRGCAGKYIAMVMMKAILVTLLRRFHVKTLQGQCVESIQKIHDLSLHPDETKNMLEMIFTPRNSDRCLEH
Chain of human CYP1A2, CYP1A2 (gene 1544) (P05177 whole entry, looked up): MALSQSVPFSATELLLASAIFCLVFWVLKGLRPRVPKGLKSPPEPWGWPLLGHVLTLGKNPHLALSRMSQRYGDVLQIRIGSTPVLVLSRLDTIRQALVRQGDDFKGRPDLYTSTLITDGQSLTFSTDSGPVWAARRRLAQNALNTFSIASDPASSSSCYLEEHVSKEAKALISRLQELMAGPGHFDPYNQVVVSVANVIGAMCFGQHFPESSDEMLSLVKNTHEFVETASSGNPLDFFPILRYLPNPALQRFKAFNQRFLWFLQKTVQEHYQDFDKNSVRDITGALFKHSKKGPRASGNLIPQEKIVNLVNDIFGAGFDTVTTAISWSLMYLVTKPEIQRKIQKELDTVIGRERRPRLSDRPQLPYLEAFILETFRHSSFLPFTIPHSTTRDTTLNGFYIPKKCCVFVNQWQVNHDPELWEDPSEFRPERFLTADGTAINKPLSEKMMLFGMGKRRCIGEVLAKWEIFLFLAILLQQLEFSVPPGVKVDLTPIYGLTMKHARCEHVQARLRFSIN
Chain of human CYP1A1, CYP1A1 (gene 1543) (P04798 whole entry, looked up): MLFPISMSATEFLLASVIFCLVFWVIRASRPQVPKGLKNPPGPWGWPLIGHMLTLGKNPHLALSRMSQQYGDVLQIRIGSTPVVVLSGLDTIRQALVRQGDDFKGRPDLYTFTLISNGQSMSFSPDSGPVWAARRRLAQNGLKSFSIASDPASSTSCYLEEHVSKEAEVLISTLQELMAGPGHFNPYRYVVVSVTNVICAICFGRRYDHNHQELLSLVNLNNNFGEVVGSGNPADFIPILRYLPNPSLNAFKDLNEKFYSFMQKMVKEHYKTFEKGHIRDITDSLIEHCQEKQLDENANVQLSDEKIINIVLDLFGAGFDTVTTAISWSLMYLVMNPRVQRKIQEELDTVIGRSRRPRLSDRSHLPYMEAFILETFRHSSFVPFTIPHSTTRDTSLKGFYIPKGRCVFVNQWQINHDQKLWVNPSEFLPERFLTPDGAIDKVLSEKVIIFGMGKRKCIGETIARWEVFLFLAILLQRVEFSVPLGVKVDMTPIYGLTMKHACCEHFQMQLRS

C[C@@H]1C[C@H]2[C@@H]3CCC4=CC(=O)C=C[C@]4(C)[C@@]3(F)[C@@H](O)C[C@]2(C)[C@@]1(O)C(=O)COP(=O)(O)O
active: [1] 9.37 µM and 3.63 µM | [4] 4.47 µM and 3.6 µM and 5.06 µM | [7] 2.65 µM | [9] 2.96 µM and 1.73 µM and 1.25 µM | [12] 6.07 µM
inactive: [1] | [2] | [3] | [5] | [6] | [7] | [8] | [10] | [11] | [12] | [13] | [14]

NC(=O)N1C(=O)C(C(=O)c2cc(Cl)cs2)c2cc(F)c(Cl)cc21 (stereo unspecified)
active: [1] 0.345 µM | [3] 11.1 µM | [6] 24.9 µM | [7] 16.4 µM | [15] 20 µM | [8] 5.4 µM | [9] 8.61 µM | [13] 12.4 µM | [14] 20 µM
inactive: [2] | [4] | [5] | [10] | [11] | [12]

c1ccc2c(c1)ccc1ccccc12
not listed: [16] | [17] | [18] | [19]
inactive: all other assays above

CC[C@H](c1ccc(O)cc1)[C@@H](CC)c1ccc(O)cc1
active: [1] 38.1 µM | [2] 22.4 µM | [3] 32 µM | [4] 30.6 µM | [5] 29 µM | [6] 19.1 µM | [7] 20.7 µM | [15] 20.6 µM | [8] 23.9 µM | [9] 17.9 µM | [10] 32.6 µM | [11] 31.1 µM | [12] 20.2 µM | [13] 19.2 µM | [14] 31.4 µM | [16] 1.77 µM

Nc1cccc2c(N)cccc12
active: [1] 12.9 µM | [11] 13.7 µM | [13] 17.5 µM | [18] 7.14 µM | [19] 3.06 µM
not listed: [16]
inactive: all other assays above

— PubChem BioAssay (EPA / NIEHS)
